Our source for the AC50 and outcome values is PubChem BioAssay (EPA / NIEHS).

Inconclusive results are not listed. The source made the active and inactive calls. How the source made its calls, unless noted: active means hit-call score of the fitted dose curve at least 0.9, where 1 is the maximum; inactive means score below 0.9.

Experiment [1] in a line: CCTE_Padilla_ZF_144hpf_TERATOSCORE: (Legacy) CCTE's 144 Hour Post-fertilization zebrafish Assay Teratoscore, Padilla Lab (AID 2283679).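 On AC50: zebrafish embryos with chorions exposed by immersion from 6-8 hpf to 5 dpf with daily renewal; teratogenicity score from eye scoring of death hatching and malformations at 144 hpf; higher score means more developmental defects relative to DMSO baseline.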 In outline: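 Larvae scored by eye at 144 hpf for death, hatching and malformations after a day in clean Hanks'. Before that, daily-renewed exposure at 80 uM (0.4% DMSO, 26C) from roughly 6-8 hpf through 5 dpf, 4 embryos per chemical.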

Experiment [2] in a line: STM_H9_OrnithineISnorm_perc: Stemina devTOX quickPredict H9 human embryonic stem cell (hESC)-based Assay for Ornithine (ORN) Metabolite Biomarker, Normalized (AID 2283712).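 Further: ornithine released into spent medium during last day measured by mass spectrometry.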 In outline: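 UPLC-HRMS readout: endogenous ornithine EIC area / 13C-ORN internal standard, then % of 0.1% DMSO median. H9 hESCs (pluripotent), 72h exposure, re-dosed with fresh media q24h; last 24-h spent media, deproteinized in 40% acetonitrile.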

Experiment [3] can be described thus: STM_H9_CystineISnorm_perc: Stemina devTOX quickPredict H9 human embryonic stem cell (hESC)-based Assay for Cystine (CYSS) Metabolite Biomarker, Normalized (AID 2283713). In outline: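 UPLC-HRMS read-out: endogenous cystine peak area in spent medium, normalized to isotope-labeled internal standard and to median of 0.1% DMSO controls. Pluripotent H9 cells, 72h exposure, daily medium/compound replenishment; medium from last 24h sampled.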

A short description of experiment [4]: Tanguay_ZF_120hpf_ActivityScore_legacy: (Legacy) Oregon State University Tanguay Lab 120 Hour Post-fertilization zebrafish Assay Score for Activity (AID 2283742; active means hit-call score of the fitted dose curve at least 0.9, where 1 is the maximum;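 on AC50: dechorionated Tropical 5D wild-type zebrafish embryos held singly per well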). In outline: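 Binary scoring of mortality and morphology by brightfield at 24 and 120 hpf, summarised into one activity score from 18 components relative to DMSO. Wild-type Tropical 5D zebrafish, chorion removed at 4 hpf, static exposure 6–120 hpf, 28 °C.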

Experiment [5] is described as follows: CEETOX_H295R_MTT_cell_viability: Viability Assessment in the CeeTox HT-H295R MTT Assay (AID 2283718).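 On AC50: curve fitted both ways so AC50 may mark viability loss or gain.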 In outline:
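MTT reduction (0.5 mg/ml, 4 h at 37 C; absorbance at 570 and 650 nm) gave viability as background-corrected percent change versus controls. H295R cells had 48 h forskolin (10 uM) prestimulation, then 48 h chemical exposure at 0.1% DMSO.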

Experiment [6] in a line: STM_H9_OrnCyssISnorm_ratio: Stemina devTOX quickPredict H9 human embryonic stem cell (hESC)-based Assay for Ornithine (ORN):Cystine (CYSS) Ratio (AID 2283714; active means hit-call score of the fitted dose curve at least 0.9, where 1 is the maximum). In outline: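 Ratio of internal-standard-normalized ornithine to cystine, measured by UPLC-HRMS in spent media from the last 24 h. H9 cells kept pluripotent, dosed 72 h with daily media and compound renewal; DMSO 0.1% serves as baseline.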

The subject of experiment [7] is Thyroperoxidase (TPO), gene 445522. Description: CCTE_Simmons_GUA_TPO: CCTE's Guaiacol Assay for Thyroperoxidase (TPO) Inhibition, Simmons Lab (AID 2283750; active means hit-call score of the fitted dose curve at least 0.9, where 1 is the maximum). In outline: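 Porcine thyroid microsomes (25 ug) in 200mM potassium phosphate, preincubated 30 s at 37C with compound (8 concentrations, 5 nM–87.5 uM) and 35mM guaiacol; 1mM H2O2 starts reaction. Absorbance change at 450nm over first 80 s; loss of signal versus DMSO, three replicates.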

`CCOC(=O)O[C@H](C)OC(=O)c1ccc2c(c1)cc(C(=O)NC1CCN(C(C)C)CC1)n2Cc1cc(-c2ccc(Cl)s2)on1`: the AC50 is 4.27 µM (active) in experiment [1] and 34.8 µM (active) in experiment [4]. Also, the result in experiment [2] and in experiment [3] was inactive.
With `Clc1ccccc1C(c1ccccc1)(c1ccccc1)n1ccnc1`, in experiment [1], the AC50 was 1.53 µM (active). Also, the compound was classed as inactive in experiment [5] and in experiment [4].
In the case of `Cc1ccc2oc(CN(Cc3ccccc3)C(=O)Nc3c(F)cc(F)cc3F)c(-c3ccc(Cl)cc3)c2c1`, the compound was classed as inactive in experiment [1], in experiment [5] and in experiment [4].
Regarding `NC(=O)c1nc(-c2cccc(-c3cc(F)ccc3OCC(F)(F)C(F)(F)F)c2)n[nH]1`, the AC50 in experiment [1] was 1.08 µM (active); in experiment [3], 3.59 µM (active); in experiment [6], 3.99 µM (active); in experiment [4], 30.9 µM (active). Besides, the outcome in experiment [2] and in experiment [5] was inactive.
Consider `CCCCCCCCCCCCO`, for which, in experiment [1], the AC50 was 62.8 µM (active). The call in experiment [4] was inactive.
Regarding `O=C(O)Cc1cc(I)c(Oc2ccc(O)c(I)c2)c(I)c1`, the AC50 was 0.101 µM (active) in experiment [1] and 31.3 µM (active) in experiment [4].
For `Cc1c2ccccc2c(C)c2c1ccc1ccccc12`, the AC50 is 4.42 µM (active) in experiment [1]; 5 µM (active) in experiment [3]; 5 µM (active) in experiment [6]; 8.83 µM (active) in experiment [4]; 146 µM (active) in experiment [7]. Besides, the outcome in experiment [2] and in experiment [5] was inactive.
On to `O=c1c(-c2ccc(O)cc2)coc2cc(O)cc(O)c12`, for which the AC50 in experiment [1] is 24.5 µM (active); in experiment [2], 48.8 µM (active); in experiment [3] it was 71.6 µM (active); in experiment [6] it was 73.7 µM (active); in experiment [5], 28.7 µM (active); in experiment [4] it was 20 µM (active).
On to `CC(C)(C)c1cc(/C=C2\SC(N)=NC2=O)cc(C(C)(C)C)c1O`, for which the AC50 in experiment [1] is 4.17 µM (active); in experiment [3], 5 µM (active); in experiment [6], 3.33 µM (active); in experiment [4], 47.2 µM (active). The result in experiment [2] and in experiment [5] was inactive.
Regarding `Oc1ccc2ccccc2c1`, the AC50 in experiment [1] was 57.1 µM (active); in experiment [4], 36.6 µM (active); in experiment [7] it was 72.8 µM (active). The call in experiment [5] was inactive.
`CCCCCCCC[Si](OCC)(OCC)OCC`: the outcome in experiment [1], in experiment [5] and in experiment [4] was inactive.
`CCN(CC)C(=O)c1cc(S(=O)(=O)Cc2ccccc2)c(N2CCC(c3ccccc3)CC2)cc1N(CC)CCN(C)C`: the AC50 in experiment [1] was 20.7 µM (active); in experiment [4], 17.2 µM (active).
In the case of `CCCCCc1ccc(N)cc1`, the AC50 in experiment [1] is 65.9 µM (active). For the same compound, the compound was classed as inactive in experiment [5] and in experiment [4].
For the compound `COc1cc(C(=O)NC2CCN(C)CC2)ccc1Nc1ncc2c(n1)N(C1CCCC1)CC(F)(F)C(=O)N2C`, the AC50 is 24.1 µM (active) in experiment [1]; 0.0393 µM (active) in experiment [2]; 0.0284 µM (active) in experiment [3]; 0.0311 µM (active) in experiment [6]; 40 µM (active) in experiment [4].
As to `OCCO`, the outcome in experiment [2], in experiment [3], in experiment [6] and in experiment [4] was inactive.
Turning to `CCCCOC(=O)CC(CC(=O)OCCCC)(OC(C)=O)C(=O)OCCCC`, the AC50 in experiment [1] was 4.96 µM (active). Besides, the call in experiment [4] was inactive.
For the compound `CCN(Cc1cccnc1)C(=O)c1cccc(Cl)c1[C@]1(C)C(=O)N(Cc2ccc(OC)cc2OC)c2ccc(Cl)cc21`, the figures for the AC50 in experiment [1] and in experiment [4] were 5.26 µM (active) and 32.5 µM (active), respectively.
Take `CCN(Cc1cccc(S(=O)(=O)O)c1)c1ccc(C(=C2C=CC(=[N+](CC)Cc3cccc(S(=O)(=O)O)c3)C=C2)c2ccccc2S(=O)(=O)[O-])cc1`: the result in experiment [1] and in experiment [4] was inactive.
Consider `CCCCCCCCCCCO`, for which, in experiment [1], the AC50 is 62.4 µM (active). For the same compound, in experiment [4], the outcome was inactive.
Turning to `CCCCCCCCOc1ccc(C(=O)c2ccccc2)c(O)c1`, the outcome in experiment [5] and in experiment [4] was inactive.
As for `Oc1ccccc1`, the outcome in experiment [4] was inactive.
On to `Cc1ncc(CO)c(CO)c1O`, for which the compound was classed as inactive in experiment [1] and in experiment [4].
Turning to `Cc1cc2c(cc1C(F)(F)F)N(C(=O)Nc1ccc(Oc3cccnc3C)nc1)CC2`, the outcome in experiment [5] and in experiment [4] was inactive.
Regarding `CCCCCCCCN(C)CCCCCCCC`, the result in experiment [2], in experiment [3], in experiment [6], in experiment [5] and in experiment [4] was inactive.
As for `CC(O)CC(C)(C)O` (stereo not drawn), the outcome in experiment [1] and in experiment [4] was inactive.
As for `O=C(O)c1ccccc1C(=O)OCc1ccccc1`, the result in experiment [5] and in experiment [4] was inactive.
As for `CO[C@H]1/C=C/O[C@@]2(C)Oc3c(C)c(O)c4c(O)c(c(/C=N/N5CCN(C)CC5)c(O)c4c3C2=O)NC(=O)/C(C)=C\C=C\[C@H](C)[C@H](O)[C@@H](C)[C@@H](O)[C@@H](C)[C@H](OC(C)=O)[C@@H]1C`, the outcome in experiment [2], in experiment [5] and in experiment [4] was inactive. Also, the values for the AC50 in experiment [3] and in experiment [6] were 3.27 µM (active) and 4.04 µM (active), respectively.
With `COCC(C)OCC(C)OCC(C)O` (stereo not drawn), in experiment [4], the result was inactive.
`O=C1CCC(C2CCCCC2)CC1`: in experiment [1], the AC50 was 60.4 µM (active). The outcome in experiment [4] was inactive.
On to `CCO[Si](CCCNC(N)=O)(OCC)OCC`, for which the compound was called inactive in experiment [4].
On the same count and under the same terms, as for `c1ccc2ccccc2c1`, the entry is “inactive”.
Take `O=c1[nH]sc2ccccc12`: the AC50 in experiment [1] is 16.4 µM (active). Moreover, in experiment [4], the outcome was inactive.
Take `Cc1cccc2ccccc12`: the compound was classed as inactive in experiment [4].
Still for that read-out and setting: then `CC[C@@H]1C[C@H](N(Cc2cc(C(F)(F)F)cc(C(F)(F)F)c2)C(C)=O)c2cc(C(F)(F)F)ccc2N1C(=O)OC(C)C`, with “inactive”.
Turning to `CCCCCCCCCCCC[N+](C)(C)C`, the half-maximal activity concentration (AC50) in experiment [2] is 7.79 µM (active); in experiment [3] it was 1.6 µM (active); in experiment [6], 4.73 µM (active). For the same compound, the outcome in experiment [5] and in experiment [4] was inactive.
As to `CCCOC(=O)c1cc(O)c(O)c(O)c1`, the result in experiment [4] was inactive.
On to `NCc1cccc(C2CCN(C(=O)c3ccc(C#Cc4ccccc4F)o3)CC2)c1`, for which the values for the half-maximal activity concentration (AC50) in experiment [1] and in experiment [4] were 14.5 µM (active) and 31.6 µM (active), respectively.
As for `CC(C)(C)c1csc(-c2cc3cc(OCc4ccccc4CC(=O)O)ccc3o2)n1`, the AC50 in experiment [1] was 1.71 µM (active); in experiment [4], 27.1 µM (active).
In the case of `CCCC(=O)OCCC(C)C`, in experiment [4], the outcome was inactive.
As for `O=C=NCCCCCCN=C=O`, the AC50 in experiment [2] is 0.0164 µM (active). Besides, the result in experiment [3], in experiment [6] and in experiment [4] was inactive.

As usually defined, the AC50 is the concentration at which the activity in the assay is half-maximal.
